Assay outcomes (PubChem BioAssay)
Sampled rows, rich in hits. Any-hit rate of the full collection: about 2.2%.
HMGR II inh – E. faecalis class II HMG-CoA reductase inhibition. purified E. faecalis HMGR, NADPH absorbance 340 nm kinetic. inhibition, % at 10 µM. AID 1066. hit rate 0.41% among 190,000;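 active = inhibition above a set limit, the median over all tested compounds plus 3 SD, cut at about 9.5% in these data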;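 also: enzyme runs in reverse so mevalonate oxidation gives rising NADPH absorbance; 0% = complete reaction with DMSO and 100% = background rate lacking mevalonate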
Ins promoter up – MIN6 insulin promoter up-regulation; AID 1625; MIN6 insulin promoter-GFP reporter, high-content imaging; stronger effect = higher value; hit rate 0.3% among 190,000; z-score at 5 µM;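 active = z-score above 3 at 5 µM with at least 500 cells counted in the well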
Autophagy HCS – alters autophagy in cells. hit rate 0.98% among 190,000. calls only at 10 µM (by protocol). AID 463193. MEF GFP-LC3 puncta imaging; test concentration mostly 10 µM;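 active = percentage of spot-positive cells more than 3 SD above its plate mean, without a fluorescence outlier flag or 80% toxicity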;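 also: spot-positive cell cutoff set from DMSO-treated cells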
NCF1 inh – blocks human p47phox regulatory protein of NADPH oxidases; p47phox/p22phox peptide binding, fluorescence polarization, 2 h; inhibition, % at 24.7 µM; hit rate 0.53% among 220,000; AID 1274;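 active = inhibition above about 30%, limit read from the data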;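 also: 0% = p47phox with labelled peptide and 100% = labelled peptide alone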
Target sequence (P14598 whole entry, looked up): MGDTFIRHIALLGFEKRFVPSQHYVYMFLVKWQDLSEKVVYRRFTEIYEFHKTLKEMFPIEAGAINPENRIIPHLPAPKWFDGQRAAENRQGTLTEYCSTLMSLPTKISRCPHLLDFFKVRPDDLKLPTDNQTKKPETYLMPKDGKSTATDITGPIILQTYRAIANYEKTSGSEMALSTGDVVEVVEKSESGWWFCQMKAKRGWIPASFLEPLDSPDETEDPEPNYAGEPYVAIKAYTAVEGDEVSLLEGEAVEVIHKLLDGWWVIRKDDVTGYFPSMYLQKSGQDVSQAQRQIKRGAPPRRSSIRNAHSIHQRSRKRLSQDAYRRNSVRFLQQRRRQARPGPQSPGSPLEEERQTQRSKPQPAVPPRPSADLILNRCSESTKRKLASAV
DTT redox prof – compounds producing H2O2 with reducing agent – biochemical, NIH compound library profiling, artefact control for MLSCN library redox annotation, primary screen | DTT-dependent redox cycling H2O2, phenol red/HRP absorbance; 100% = 100 µM peroxide control, 0% = buffer | activation, % at 10 µM | hit rate 0.03% among 200,000 | AID 878;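 active = activation of at least 50% relative to the plate's high and low controls in the primary single-dose screen; inactive = activation below 50%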;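 also: compound incubated with DTT at 0.8 mM final as the reducing agent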
Arbovirus anti – arbovirus infection inhibition. inhibition, % at 10 µM. hit rate 0.37% among 200,000. arbovirus infection cell-based antiviral screen. AID 1251; in the data active = inhibition above about 30%
Starred values were filed as active, the others as inactive; i = inactive; . = not tested or not shown; + = active, no number.

SMILES	HMGR II inh	Ins promoter up	Autophagy HCS	NCF1 inh	DTT redox prof	Arbovirus anti
Cc1sc2nc(CN3CCCC3)nc(N3CCN(C(=O)c4ccco4)CC3)c2c1C	-11	-0.5	+	-44	0	-1
COc1ccc(NC(=O)c2ccccc2N(Cc2ccccc2)S(C)(=O)=O)cc1OC	10*	-1.5	i	-3	0	8
COCCn1nnnc1CN(CCc1ccccc1)Cc1cc2cc(OC)ccc2[nH]c1=O	.	.	i	.	0	.
O=[N+]([O-])/C(=C\Nc1ccccc1Cl)S(=O)(=O)c1ccccc1	18*	1.1	i	-5	-8	5
O=C1/C(=C/c2ccccc2)NC(=S)N1C(c1ccccc1)c1ccccc1	-3	.	+	-10	1	-19
Cc1ccc(S(=O)(=O)N(C)c2ccc(C(=O)Nc3c(C)n(C)n(-c4ccccc4)c3=O)cc2)cc1	0	.	i	-6	0	0
CC(C(=O)NC1CCCC1)N(Cc1ccc2c(c1)OCO2)C(=O)c1snc(C(N)=O)c1N (centres undefined)	-7	-0.04	+	-2	2	-1
CCC(CC)c1nnc(NC(=O)C2=NNC(=O)CC2)s1	-1	.	i	-5	0	4
Brc1ccc(CSc2nnc3ccccn23)cc1	15*	-0.53	i	1	0	25
O=C(CSc1ccc2nnc(-c3ccc(Cl)cc3)n2n1)N1CCc2ccccc21	-8	-0.86	i	7	2	1
O=C(CN1C(=O)/C(=C2\SC(=S)N(C3CCS(=O)(=O)C3)C2=O)c2ccccc21)Nc1ccccc1 (centres undefined)	-8	-0.05	i	69*	1	20
Nc1nnc(-c2ccccc2[N+](=O)[O-])o1	5	0.3	i	-6	1	6
COc1ccc2nc(/C=N/NC(=O)[C@@H]3CCCN3C(=O)OC(C)(C)C)ccc2c1	.	0.41	.	-6	.	.
CC(C)c1ccc(OC(=O)NCCO)cc1	-3	0.15	i	41*	0	4
O=C(COc1cccnc1[N+](=O)[O-])Nc1ccc2c(c1)OC(F)(F)O2	-8	.	i	-12	0	3
O=C(Nc1nnc(SCc2ccc(F)cc2)s1)c1ccc2c(c1)C(=O)N(c1ccccc1Cl)C2=O	-7	0.86	i	-1	-1	44*
COc1cc(C2N=C(c3ccccc3)NO2)cc(Br)c1O (centres undefined)	-1	0.03	i	+	0	35*
CCN(CC)c1ccc2cc(-c3nc4ccccc4n3C)c(=O)oc2c1	4	1.7	i	-24	-1	-28
CN1CCN(C2=CC3=CC(=C(C#N)C#N)CCC3CC2)CC1 (centres undefined)	4	.	+	-80	0	5
O=C(COc1nc2ccccc2nc1N1CCOCC1)Nc1cccc(S(=O)(=O)N2CCCCC2)c1	-11	.	i	-35	0	-1
Cc1nc(C(F)(F)F)c(C(=O)N/N=C(\N)c2ccccn2)s1	-2	-1.2	i	0	0	-31
COc1ccc(N=c2oc3ccccc3cc2C(=O)Nc2ccccn2)cc1OC	2	0.03	+	8	0	-8
O=[N+]([O-])c1ccc(N2CCN(S(=O)(=O)c3ccc(Cl)cc3)CC2)cc1NCC1CCCO1 (centres undefined)	-5	0.49	+	-10	3	14
Cc1cc(N)c2cc(NC(=O)/C=C/c3ccccc3Cl)ccc2n1	.	-1.9	.	97*	.	.
O=C(Nc1cccc(-c2cn3ccccc3n2)c1)C1CC1	3	-0.06	i	67*	1	-3
SMILES	HMGR II inh	Ins promoter up	Autophagy HCS	NCF1 inh	DTT redox prof	Arbovirus anti
O=c1c2ccccc2nc2c3ccccc3c(NCCN3CCOCC3)nn12	0	.	+	-13	1	-32
Cc1cc(N2CCN(c3ccccc3)CC2)n2ncnc2n1	-4	-1.2	i	5	-1	-7
CCOc1ccccc1C(=O)NC(C(=O)Nc1cccnc1)C(C)C (centres undefined)	-1	0.16	i	0	-3	3
N#Cc1c(NCCN)nc(-c2ccccc2)c2c1CCCC2	-3	.	i	42*	0	-26
O=c1cc(C(Cl)(Cl)Cl)oc2c1ccc1ccccc12	3	-3.8	+	-15	1	-36
CN(C)S(=O)(=O)c1cccc(NC(=O)Cn2cc(C(F)(F)F)cc(Cl)c2=O)c1	16*	0.8	i	-1	0	9
Cc1ccc(-n2c3c(c(=O)[nH]c2=O)C(NS(=O)(=O)c2ccc(C)cc2)(C(F)(F)F)C(=O)N3)cc1 (centres undefined)	2	-0.09	i	1	0	-1
O=C1NCCCC2c3cc(O)c4ccccc4c3OC12N1CCCCC1 (centres undefined)	-7	-0.47	i	30*	0	-46
CCc1cccc(NC(=O)CCCCCC2NC(=O)NC2C)c1 (centres undefined)	2	-0.1	i	-2	0	-1
CCN(CC)CCCC(C)Nc1c2ccc(Cl)cc2nc2ccc(OC)cc12 (centres undefined)	1	12*	.	4	.	-22
Cc1ccc2cc3c(N)c(C(=O)Nc4c(C)[nH]c(=O)[nH]c4=O)sc3nc2c1	-3	.	+	-26	1	-1
CCOC(=O)N1CCN(C(=O)CSCC(=O)Nc2nc(-c3ccc(-c4ccccc4)cc3)cs2)CC1	-1	1.2	.	62*	-1	-21
COc1cc(-c2nnc(-c3cc(OC)c(OC)c(OC)c3)o2)cc(OC)c1OC	5	-0.35	i	1	1	6
CCN(CC)C(=O)c1cn(CCC#N)nc1-c1ccc(F)cc1	-1	-0.16	i	-3	0	5
CC(=O)Nc1ccc(S(=O)(=O)Nc2nc(C)nc3sc4c(c23)CCC4)cc1	.	-0.19	.	-6	.	.
C#CCn1c(-c2cccs2)nc2ccccc21	14*	0.37	i	-1	0	19
c1ccc(Cc2cc(-c3ccccc3)on2)cc1	-3	.	i	-17	4	-14
Cc1cc(=O)oc2cc(OCC(=O)c3ccc4c(c3)NC(=O)CO4)ccc12	1	0.33	i	37*	0	-12
CCN(CC)CCNC1=NCCn2c1cc1cc(OC)ccc12	-5	-0.11	i	-2	0	-18
CCSc1ncc(/C=N/Nc2ccc([N+](=O)[O-])cc2)n1C	-3	-0.16	+	-63	3	-11
CCN(C(=O)CN(C)Cc1cccc(Cl)c1Cl)c1c(N)n(Cc2ccccc2)c(=O)[nH]c1=O	-1	0.03	i	-9	0	11
CCOC(=O)c1cccc(N2C(=O)c3ccccc3S2(=O)=O)c1	-4	0.15	i	81*	-1	15
CCn1c(-c2cccs2)nc2ccccc21	0	.	i	6	1	2
O=C(CCc1nnc(CCCc2ccccc2)o1)NCCCC1CCCC1	-2	0.96	i	2	-2	-16
NC1=NC[C@@H](Cc2ccc(O)cc2)N1CCc1cccc2ccccc12	.	.	.	7	.	.
